# Measurements as given in PubChem BioAssay (NCI).
# “And” between values parts separate entries of the source, which are not always exact repeats. Equal entries are not always repeated. Compounds without any hit were thinned out: in the full panel of roughly 83,000, 20% have a hit.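 Assay: single dose, 48 h. Readout: percent growth (0 = no net growth; negative = cell death). Active: <10.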 The source made the active and inactive calls.
# Test system: MDA-MB-468 breast
# Test: NCI-60 one-dose screen, 48 h (100 = growth as untreated, 0 = no growth, -100 = all killed)
# Details: 10 µM unless noted
row,SMILES,growth
1,COc1ccc(-c2nc(N)ncc2Oc2ccccc2OC)c(O)c1,-2.89% (active)
2,COc1ccc2c(Nc3ccc(NS(C)(=O)=O)cc3)c3ccccc3nc2c1,-59.5% (active)
3,O=S1(=O)N(CCNc2nccc(-c3c(-c4cccc(O)c4)nc4sccn34)n2)CCN1Cc1ccccc1,94.4% (inactive)
4,CC(=O)N1CCN(CCNC(=O)n2cc(-c3ccncc3)c(-c3ccc(O)c(Cl)c3)n2)CC1,112% (inactive)
5,O=[N+]([O-])c1ccccc1N(S(=O)(=O)c1ccccc1)S(=O)(=O)c1ccccc1,106% (inactive) and 90% (inactive)
6,Cn1c2ccccc2c2nnc(N/N=C/c3ccccn3)nc21,-25.1% (active)
7,COc1cc(-c2nc3c(c(C)nc4c3nnn4-c3ccccc3)c(=O)o2)cc(OC)c1OC,110% (inactive)
8,O=C1Nc2ccccc2C12CC(c1ccc(Cl)cc1)=NN2 (stereo not given),110% (inactive)
9,COc1ccc(-c2cc(-c3ccc(N4CCOCC4)cc3)n3c(n2)nc2ccccc23)cc1OC,93.7% (inactive)
10,Cc1cccc(OCC(O)CN2CCN(c3ccc(Cl)cc3)CC2)c1 (stereo not given),112% (inactive)
11,O=C1CC(N2C(=O)/C(=C/C(Cl)=C\c3ccc([N+](=O)[O-])cc3)SC2=S)C(=O)N1c1ccc(Cl)cc1 (stereo not given),-6.24% (active)
12,S=c1[nH]nc2sc3ccccc3n12,122% (inactive)
13,CC(c1cc(Cl)ccc1O)c1cc(Cl)ccc1O,6.87% (active)
14,COc1ccccc1C(=O)NC(=S)Nc1ccc(-c2nc3ccccc3[nH]2)cc1,75.1% (inactive)
15,Cc1ccc(CSc2nc(-c3ccc(Cl)cc3)c(C#N)c(N3CCNCC3)n2)cc1,81.5% (inactive)
16,COc1cc(-c2nccc3[nH]c(-c4ccc5cc[nH]c5c4)nc23)cc(OC)c1OC,-36.7% (active)
17,Cc1cc(=O)[nH]c(N/N=C/c2ccccc2O)n1,58.1% (inactive)
18,Cc1cc2nc(C(Cl)Cl)nc(-c3ccccc3)n2n1,-20.7% (active)
19,O=C(/C=C/c1ccc(C(F)(F)F)cc1)Nc1ccc(C=C2c3ccccc3C(=O)c3ccccc32)cc1,33.5% (inactive)
20,O=C(O)c1ccc(CO)o1,103% (inactive)

row,SMILES,growth
1,CC(=O)c1ccc(NS(=O)(=O)c2ccc([N+](=O)[O-])cc2)cc1,98.9% (inactive)
2,C#C[C@]1(O)CCC2C3CCc4cc(OC5CCCC5)ccc4C3CC[C@@]21C (stereo not given in full),69.1% (inactive)
3,COc1ccc(/C=N/NC(=O)c2cnn(CC(O)Cc3ccccc3)c2N)cc1OC1CCCC1 (stereo not given),93.4% (inactive)
4,CNC(=O)c1cc(Oc2cccc3nc(NC(=O)Nc4cc(C(F)(F)F)cc(C(F)(F)F)c4)ccc23)ccn1,32% (inactive)
5,CCOC(=O)c1ccc(Nc2ncnc3ccc(NC(=O)c4ccccc4)cc23)cc1,88.9% (inactive)
6,C=C(C)[C@@H]1CC[C@]2(C(=O)O)CC[C@]3(C)[C@H](CC[C@@H]4[C@@]5(C)C/C(=C/c6ccco6)C(=O)C(C)(C)[C@@H]5CC[C@]43C)[C@@H]12,-27.1% [100 µM] (active)
7,Clc1nnc2c3ccccc3ccn12,101% (inactive)
8,COc1cc(NS(=O)(=O)c2ccc(N)cc2)ncn1,105% (inactive)
9,CCOC(=O)c1ccc(Nc2ccnc(SCC(=O)c3ccc(C#N)cc3)n2)cc1,48.1% (inactive)
10,CC(=O)Nc1cccc2c1CCCC2,100% (inactive) and 91.1% (inactive)
11,C=CC[N+]1(CC)CCN=C1CCCCCCCCCCCCCCCCC (stereo not given),-82.6% (active)
12,C=CC(=O)Nc1cccc(Oc2nccc(Nc3nnc(C4CC4)s3)n2)c1,102% (inactive)
13,COc1cc2c(cc1-c1c(C)noc1C)ncc1nc(C3CCCC3)n([C@H](C)COC(F)F)c12,32.7% (inactive)
14,COc1ccc(C(=O)N2NC(=O)/C(=C/c3cn(-c4ccccc4)nc3-c3ccccc3)N=C2c2ccccc2)cc1,95.7% (inactive)
15,CC(=O)n1nc(C(=O)OC(C)C)c2cc(C)c(C)cc21,92.9% (inactive)
16,CCCCCCCC(=O)SCC/C=C/[C@@H]1CC(=O)NCc2cccc(n2)C2=N[C@@](C)(CS2)C(=O)N[C@@H](C(C)C)C(=O)N1,-10.5% (active)
17,C#CC[C@@H]1C[C@]2(C)[C@H]3CC[C@@H]4[C@H]5C(C(=C)C)CC[C@]5(C(=O)NCCCCCCCCN)CC[C@@]4(C)[C@]3(C)CC[C@H]2C(C)(C)[C@H]1OC(C)=O (stereo not given in full),105% (inactive)
18,Cc1nn(-c2ccccc2)c(-n2ccnc2)c1/C=N/Nc1nc(-c2ccc(Cl)c(Cl)c2)cs1,-8.71% (active)
19,CNc1nc2c(s1)C(c1cc(F)ccc1F)CC(=O)N2 (stereo not given),-2.32% (active)
20,CN1C(=O)N(C)[C@H]2NC(NN)=N[C@H]21,101% (inactive)
